AID923 = qHTS Assay for Allosteric/Competitive Inhibitors of Caspase-1: Spectroscopic Profiling in AFC Spectral Region. compound fluorescence, AFC spectral region (405/520 nm). actives 1.1% (n = 75,000). Potency, µM (series often up to 57.5 µM), actives largely listed as activators
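Baseline compound fluorescence (AFC region, 405 nm ex/520 nm em) taken from the intercept of kinetic reads with 50 nM caspase-1 and 5 uM Ac-WEHD-AFC; normalized to an on-plate AFC standard curve; compounds titrated up to 57 uM.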
HSD17B inh = inhibitors of human HSD17B10 dehydrogenase. Q99714. recombinant HSD17B10, NADH fluorescence kinetic. Potency, µM (titrated, usually from 57.1 µM), hits mostly inhibitors. actives 7.6% (n = 75,000). AID 893;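 note: the protocol describes HADH2 (HSD17B10) and not the HSD17B4 of the title; nearly all actives have a fitted effect of over 70% in size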
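Activity followed as NADH fluorescence increase (ex 360, em 450 nm) every 30 seconds for 4 min, using final 90 uM beta-hydroxybutyryl CoA and 1 mM NAD+. Recombinant His-tagged enzyme, 20 nM, pH 9.0 Tris buffer, 15 min compound preincubation.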
HADH2 inh = blocks human hydroxyacyl-CoA dehydrogenase type II | Q99714 | Potency, µM (top dose mostly 57.1 µM), usual class: inhibitors | recombinant HADH2, NADH fluorescence, beta-hydroxybutyryl-CoA | AID 886 | actives 3.4% (n = 73,000); note: nearly all actives have a fitted effect of over 60% in size
Target sequence (Q99714 whole entry, looked up, one chain of several): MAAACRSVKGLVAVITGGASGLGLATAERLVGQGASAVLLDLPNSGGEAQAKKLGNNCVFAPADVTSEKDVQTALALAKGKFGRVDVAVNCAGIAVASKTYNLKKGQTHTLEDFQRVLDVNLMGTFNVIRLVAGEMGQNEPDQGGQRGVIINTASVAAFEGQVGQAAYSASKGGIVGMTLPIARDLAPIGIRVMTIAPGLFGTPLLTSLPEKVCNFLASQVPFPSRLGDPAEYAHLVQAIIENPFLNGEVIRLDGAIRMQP
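E. coli-expressed His-tagged HADH2 tested at 20 nM in alkaline Tris buffer (pH 9.0); oxidation of 90 uM beta-hydroxybutyryl-CoA with 1 mM NAD+ tracked fluorimetrically for 4 min.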
4MU fluor = 4-MU region autofluorescence. compound autofluorescence, 340/450 nm, 4-MU equivalents; hits give high values. max dye-equivalent concentration, M. actives 11% (n = 59,000). AID 589; in the data active = max dye-equivalent concentration above about 10 nM; inconclusive = mostly about 1.1 nM to 9.6 nM
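Compounds in 100 mM Tris, pH 8.0, sat 15 min at room temperature before fluorescence was read at 340 nm excitation/450 nm emission; a per-plate six-point 4-MU standard curve converted signals to dye-equivalent concentration at each compound concentration.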
A350 fluor = compounds fluorescent in Alexa 350 spectral region. actives 11% (n = 59,000). max dye-equivalent concentration, M. Compound autofluorescence, 340/450 nm, Alexa 350 dye-equivalents; hits give high values; in the data active = max dye-equivalent concentration above about 10 nM; inconclusive = mostly about 1.1 nM to 9.6 nM
USP2a inh = blocks human ubiquitin-specific protease USP2a; Potency, µM (titrated, usually from 38.3 µM), actives largely listed as inhibitors; actives 0.1% (n = 60,000); USP2a enzymatic assay, qHTS inhibition; O75604; note: nearly all actives have a fitted effect of over 60% in size
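USP2 core (20 nM final) was preincubated with compound for 30 min at RT in 20 mM Tris-HCl pH 8.0, 2 mM CaCl2, 2 mM beta-mercaptoethanol; Ub-PLA2 (20 nM) plus NBD C6-HPC (20 uM) then added, fluorescence read after 2.5 h.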
A number is an active result; - = inactive; ? = inconclusive; . = no result shown; [ ] = dose if it differs, or a comment. Compounds with a hit are over-represented: about 13% of the library has one in this group of screens. Unless noted, calls come from the whole dose curve; as a rule, active = well fitted curve in the direction sought with a large enough effect; inconclusive = small, poorly fitted or top-dose-only effect, or another doubt; inactive = no such curve, though single readings can be large; an effect the other way counts as inactive or inconclusive.

SMILES | AID923 | HSD17B inh | HADH2 inh | 4MU fluor | A350 fluor | USP2a inh
CCn1c(/C=N/n2cnnc2)nc2ccccc21 | - | 25µM | 32µM | . | . | .
CCc1nc(NCC(C)C)c(C#N)c2c1COC(C)(C)C2 | . | . | . | 1.1e-08M | 1.3e-08M | .
Cc1ccc(-c2nc3cc(NC(=O)C(C)C)ccc3o2)cc1 | - | 15.8µM | - | . | . | -
Cc1cc(C)c2[nH]c(=O)c(C(c3nnnn3C3CCCC3)N3CCOCC3)cc2c1 (configuration not stated) | - | - | - | 5e-08M | 4.3e-08M | -
COc1ccc(CCC(=O)Nc2nc3c(s2)CN(C)CC3)cc1OC | - | - | - | 1.1e-08M | 1.6e-08M | -
CC(C)C[C@@H](N)C(=O)Nc1ccc2ccccc2c1 | -[11.5 µM] | -[11.4 µM] | -[11.4 µM] | - | ? | .
CN1C(=O)N2CN(C3CCCCC3)CN3C(=O)N(C)C1C23 (configuration not stated) | - | - | -[11.4 µM] | . | . | -[7.66 µM]
CCn1c2ccccc2c2cc(/C=N/n3cnnc3)ccc21 | - | 25µM | 25µM | 3.2e-07M | 3.1e-07M | ?
CN[C@@H](CC(C)C)C(=O)N[C@@H]1C(=O)N[C@H](CC(N)=O)C(=O)N[C@H]2C(=O)N[C@H]3C(=O)N[C@H](C(=O)N[C@H](C(=O)O)c4cc(O)cc(O)c4-c4cc3ccc4O)[C@H](O)c3ccc(c(Cl)c3)Oc3cc2cc(c3O[C@@H]2O[C@@H](CO)[C@@H](O)[C@@H](O)[C@H]2O[C@H]2C[C@](C)(N)[C@H](O)[C@H](C)O2)Oc2ccc(cc2Cl)[C@@H]1O | - | - | - | - | - | -
O=c1[nH]c2ccc(S(=O)(=O)N3CCN(C4CCCCC4)CC3)cc2[nH]c1=O | - | 32µM | ? | ? | ? | -
Cc1nc(NCC2CCCO2)nc2c1C(=O)CC(C)(C)C2 (configuration not stated) | - | - | - | - | - | -
COc1ccccc1NC(=O)CC1Nc2ccccc2NC1=O (configuration not stated) | - | - | - | - | - | -
COc1ccc(-c2ccc(-c3nnn(CC(=O)N4CCOCC4)n3)cc2)cc1 | - | 20µM | ? | - | - | -
CC(O)c1cccc(NC2=CC(=O)CC(C)(C)C2)c1 (configuration not stated) | - | - | - | 4.1e-08M | 4.7e-08M | -
Cc1ccc(CNC(=O)c2cn(C3CCCC3)c(=O)c3c2c2ccccc2n3C)o1 | - | 25µM | - | 5.4e-08M | 4.7e-08M | -
O=C(O)C1CCCN1S(=O)(=O)c1ccc2[nH]c(=O)c(=O)[nH]c2c1 (configuration not stated) | - | 32µM | ? | - | - | -
Cc1ccc(-n2c(N)c(C(=O)N3CCOCC3)sc2=S)cc1 | - | ? | 1.6µM | - | - | -
O=C1OCc2cccc3cccc1c23 | - | 25µM | 25µM | 7.2e-08M | 7.7e-08M | -
CC(C)c1nc(NCC2CCCO2)c(C#N)c2c1COC(C)(C)C2 (configuration not stated) | . | . | . | 8.7e-08M | 1e-07M | .
O=C(NCc1ccco1)c1cccc2c1C(=O)N(C1CCCCC1)C2 | - | - | - | - | - | -
Cc1cc2nc(-c3ccc(NC(=O)C(C)C)cc3)oc2cc1C | - | 2µM | - | . | . | -
O=C(CCCn1nnc(-c2cccnc2)n1)c1ccc(F)cc1 | - | - | - | - | - | .
CCCCNN | -[11.5 µM] | -[11.4 µM] | -[11.4 µM] | - | - | .
CC(NC(=O)c1ccc(CS(=O)(=O)Cc2ccccc2F)o1)c1ccc2c(c1)OCCO2 (configuration not stated) | - | - | - | - | - | -
CCN1/C(=C/C(C)=O)Sc2ccc(OC)cc21 | - | - | ? | 1.14e-08M | 1.42e-08M | -
SMILES | AID923 | HSD17B inh | HADH2 inh | 4MU fluor | A350 fluor | USP2a inh
O=[N+]([O-])c1ccc2ncccc2c1CCc1c([N+](=O)[O-])ccc2ncccc12 | -[11.5 µM] | -[11.4 µM] | -[11.4 µM] | - | - | .
COC(=O)[C@@]1(Cc2ccc(F)cc2)[C@H]2c3cc(C(=O)N4CCCC4)n(CCSCCO)c3C[C@H]2CN1C(=O)c1ccccc1 | - | - | - | . | . | .
CC(C)C(=O)Nc1ccc(-c2nc3cccnc3o2)cc1 | - | 25.1µM | - | . | . | -
Cn1c2ccccc2c2c(C(=O)NCc3ccco3)cn(C3CCCCC3)c(=O)c21 | - | 13µM | - | 5.3e-08M | 4.8e-08M | -
CC(C)C(=O)Nc1cccc(-c2nc3ccccc3o2)c1 | - | - | - | - | - | -
CC1=C(C2=C(C)C(C(C)C)C3=C(C(=O)C(O)C3O)C2O)C(O)C2=C(C(O)C(O)C2=O)C1C(C)C (configuration not stated) | - | - | . | . | . | .

Bioassay records as filed in PubChem BioAssay.
